In the supplement of paper PMC13380429:

Tests used:
[1] = system: Vero E6 infected with SARS-CoV-2; assay: morphology score (similarity to uninfected cells); higher = more like uninfected cells; conditions: 24 h
[2] = system: Vero E6 infected with SARS-CoV-2; assay: SARS-CoV-2 infection rate relative to infected DMSO; higher = more infection, active = 60 or less; conditions: 24 h

CC(C)=CCC/C(C)=C/CNCCNC1C2CC3CC(C2)CC1C3 (stereo unspecified) (10 µM)
morphology score [1]: 0.122
SARS-CoV-2 infection rate [2]: 94.5% (inactive)

CC(=O)Nc1ccc(OCC(O)CNC(C)C)cc1 (stereo unspecified) [practolol] (10 µM)
morphology score [1]: -0.0762
SARS-CoV-2 infection rate [2]: 106% (inactive)

NCCCC[C@H](NC(=O)[C@@H](Cc1cc(Br)c(O)c(Br)c1)NC(=O)N1CCC(N2Cc3ccccc3NC2=O)CC1)C(=O)N1CCN(c2ccncc2)CC1 (10 µM)
morphology score [1]: 0.0352
SARS-CoV-2 infection rate [2]: 110% (inactive)

Cc1cccc(NC(=O)c2ccc(C(F)(F)F)cc2C(=O)O)n1 (10 µM)
morphology score [1]: -0.208
SARS-CoV-2 infection rate [2]: 109% (inactive)

Cc1cc2c(C(N)=O)cccc2n1-c1nc2c(c(NCc3ccccc3)n1)COCC2 (10 µM)
morphology score [1]: -0.0618
SARS-CoV-2 infection rate [2]: 116% (inactive)

CC(C)C(=O)c1c(C(C)C)nn2ccccc12 [ibudilast] (10 µM)
morphology score [1]: 0.0924
SARS-CoV-2 infection rate [2]: 97% (inactive)

N#C[C@@H]1C[C@@H]2C[C@@H]2N1C(=O)[C@@H](N)C12CC3CC(CC(O)(C3)C1)C2 (10 µM)
morphology score [1]: -0.0311
SARS-CoV-2 infection rate [2]: 105% (inactive)

CC(C)(C)NCC(O)COc1cccc2c1CCC(=O)N2 (stereo unspecified) [carteolol] (10 µM)
morphology score [1]: 0.111
SARS-CoV-2 infection rate [2]: 96.5% (inactive)

Oc1ccc(C2CNCCc3c2cc(O)c(O)c3Cl)cc1 (stereo unspecified) [fenoldopam] (10 µM)
morphology score [1]: 0.226
SARS-CoV-2 infection rate [2]: 95% (inactive)

COc1cc(C(=O)N2CCOCC2)cc(OC)c1OC [trimetozine] (10 µM)
morphology score [1]: -0.0638
SARS-CoV-2 infection rate [2]: 113% (inactive)

COC(=O)N1CCN(Cc2cccc(NC(=O)Nc3ccc(C)nc3)c2F)CC1 [omecamtiv-mecarbil] (10 µM)
morphology score [1]: 0.272
SARS-CoV-2 infection rate [2]: 99% (inactive)

CCCCOc1nc(N)c2c(n1)N(Cc1cccc(CN3CCCC3)c1)CC(=O)N2 (10 µM)
morphology score [1]: -0.135
SARS-CoV-2 infection rate [2]: 106% (inactive)

CC(=O)CC/C=C(\C)CC/C=C(\C)CC/C=C(\C)CCC=C(C)C [teprenone] (10 µM)
morphology score [1]: 0.0677
SARS-CoV-2 infection rate [2]: 101% (inactive)

COc1cccc(Nc2c(C(N)=O)cnc3c(C)cc(S(=O)(=O)c4cccc(C(=O)N(C)C)c4)cc23)c1 (10 µM)
morphology score [1]: 0.345
SARS-CoV-2 infection rate [2]: 91% (inactive)

COc1nc(C)cnc1NS(=O)(=O)c1cccnc1-c1ccc(-c2nnco2)cc1 [zibotentan] (10 µM)
morphology score [1]: 0.109
SARS-CoV-2 infection rate [2]: 120% (inactive)

CN1CC(=O)N=C1NC(=O)Nc1cccc(Cl)c1 [fenobam] (10 µM)
morphology score [1]: -0.115
SARS-CoV-2 infection rate [2]: 107% (inactive)

CS(=O)(=O)c1ccc([C@@H](O)[C@@H](CF)NC(=O)C(Cl)Cl)cc1 [florfenicol] (10 µM)
morphology score [1]: -0.00265
SARS-CoV-2 infection rate [2]: 96.5% (inactive)

FC(F)(F)c1ccc(/C=C/c2nc(COc3ccc(CCCCn4ccnn4)cc3)co2)cc1 [mubritinib] (10 µM)
morphology score [1]: -0.0917
SARS-CoV-2 infection rate [2]: 96% (inactive)

CC12CCC(C(Br)C1=O)C2(C)C (stereo unspecified) [3-bromocamphor] (10 µM)
morphology score [1]: -0.0927
SARS-CoV-2 infection rate [2]: 106% (inactive)

O=[N+]([O-])c1cc([N+](=O)[O-])c(/C=C/c2ccc(Cl)c(Cl)c2)cc1/C=C/c1ccc(Cl)c(Cl)c1 (10 µM)
morphology score [1]: 0.192
SARS-CoV-2 infection rate [2]: 97.5% (inactive)

O=C(O)C(F)(F)C(F)(F)C(F)(F)C(F)(F)C(F)(F)C(F)(F)C(F)(F)F [ammonium-perfluorocaprylate] (10 µM)
morphology score [1]: -0.0312
SARS-CoV-2 infection rate [2]: 112% (inactive)

NCCCNCCSP(=O)(O)O [amifostine] (10 µM)
morphology score [1]: 0.164
SARS-CoV-2 infection rate [2]: 100% (inactive)

CCc1cn([C@H]2C[C@H](O)[C@@H](CO)O2)c(=O)[nH]c1=O [edoxudine] (10 µM)
morphology score [1]: 0.0361
SARS-CoV-2 infection rate [2]: 108% (inactive)

CC(=O)[C@]1(N)Cc2c(O)c3c(c(O)c2[C@@H](O[C@H]2C[C@H](O)[C@H](O)CO2)C1)C(=O)c1ccccc1C3=O [amrubicin] (0.833333 µM)
morphology score [1]: 0.065
SARS-CoV-2 infection rate [2]: 92.5% (inactive)

O=C(Nc1cnc(Cl)nc1)c1ccc(F)c(F)c1 (10 µM)
morphology score [1]: 0.0439
SARS-CoV-2 infection rate [2]: 101% (inactive)

C=C(C)[C@@H]1CC[C@]2(CO)CC[C@]3(C)[C@H](CC[C@@H]4[C@@]5(C)CC[C@H](O)C(C)(C)[C@@H]5CC[C@]43C)[C@@H]12 (10 µM)
morphology score [1]: 0.000891
SARS-CoV-2 infection rate [2]: 99.5% (inactive)

OC[C@@H](O)[C@@H](O)CO [erythritol] (10 µM)
morphology score [1]: 0.135
SARS-CoV-2 infection rate [2]: 87.5% (inactive)

CCOC(=O)[N-]c1c[n+](N2CCOCC2)no1 [molsidomine] (10 µM)
morphology score [1]: 0.0533
SARS-CoV-2 infection rate [2]: 102% (inactive)

COc1ccc2c(C)nc(Nc3nc(C)c(C)c(O)n3)nc2c1 [madrasin] (10 µM)
morphology score [1]: 0.0439
SARS-CoV-2 infection rate [2]: 107% (inactive)

CCOC(=O)[C@H](Cc1ccccc1)NC(=O)c1cc(Cl)c(OCCN2CCN(C)CC2)c(Cl)c1O (10 µM)
morphology score [1]: 0.414
SARS-CoV-2 infection rate [2]: 76.5% (inactive)

CN1C(=O)N[C@H](Cc2c[nH]c3c(Cl)cccc23)C1=O [necrostatin-2] (10 µM)
morphology score [1]: 0.131
SARS-CoV-2 infection rate [2]: 95% (inactive)

CCN(CC)CC1CCN(c2ncc3ncnc(Nc4ccc(F)c(Cl)c4)c3n2)CC1 (10 µM)
morphology score [1]: -0.273
SARS-CoV-2 infection rate [2]: 112% (inactive)

C=CC(=O)Nc1cc2c(Nc3ccc(F)c(Cl)c3)ncnc2cc1OCCCN1CCOCC1 [canertinib] (10 µM)
morphology score [1]: -0.116
SARS-CoV-2 infection rate [2]: 107% (inactive)

CC[C@H](CC#N)OC(=O)N[C@@H](C)c1cccc(NC(=O)Nc2ccc(-c3cnco3)c(OC)c2)c1 (10 µM)
morphology score [1]: -0.000547
SARS-CoV-2 infection rate [2]: 97% (inactive)

CC(C)(C#N)c1cc(Cn2cncn2)cc(C(C)(C)C#N)c1 [anastrozole] (10 µM)
morphology score [1]: -0.0389
SARS-CoV-2 infection rate [2]: 109% (inactive)

C[C@H](N)C(=O)N[C@@]1(C(=O)O)C[C@@H](Sc2nnc[nH]2)[C@H]2[C@H](C(=O)O)[C@H]21 (10 µM)
morphology score [1]: -0.0396
SARS-CoV-2 infection rate [2]: 114% (inactive)

O=C1NC(=O)/C(=C/c2cccc(C(F)(F)F)c2)S1 (10 µM)
morphology score [1]: 0.00293
SARS-CoV-2 infection rate [2]: 106% (inactive)

COc1cccc(OC)c1-c1cc(C(=O)N[C@@H](CC(C)C)C(=O)O)nn1-c1ccnc2cc(Cl)ccc12 (10 µM)
morphology score [1]: -0.0246
SARS-CoV-2 infection rate [2]: 114% (inactive)

Cc1cc(Nc2cc(N3CCN(C)CC3)nc(Sc3ccc(NC(=O)C4CC4)cc3)n2)n[nH]1 [tozasertib] (10 µM)
morphology score [1]: 0.292
SARS-CoV-2 infection rate [2]: 119% (inactive)

COC(=O)[C@H](c1ccccc1Cl)N1CCc2sccc2C1 [clopidogrel] (10 µM)
morphology score [1]: 0.229
SARS-CoV-2 infection rate [2]: 99% (inactive)

CN1CC[C@@]2(C)c3cc(O)ccc3N(C)[C@@H]12 [eseroline-(-)] (10 µM)
morphology score [1]: 0.137
SARS-CoV-2 infection rate [2]: 97% (inactive)

COc1ccc(-c2nc(-c3ccc(-c4cccc(Cl)c4)o3)[nH]c2-c2ccc(OC)cc2)cc1 [neurodazine] (10 µM)
morphology score [1]: 0.198
SARS-CoV-2 infection rate [2]: 70% (inactive)

COc1ccc2c(c1OC)C(=O)O[C@@H]2[C@H]1c2c(cc3c(c2OC)OCO3)CCN1C [noscapine] (10 µM)
morphology score [1]: -0.105
SARS-CoV-2 infection rate [2]: 104% (inactive)

C[C@H](CSC(=O)c1ccccc1)C(=O)N1C[C@@H](Sc2ccccc2)C[C@H]1C(=O)O [zofenopril-calcium] (10 µM)
morphology score [1]: 0.0896
SARS-CoV-2 infection rate [2]: 104% (inactive)

CCCCCCCC/C=C/C(=O)O [trans-2-undecenoic-acid] (10 µM)
morphology score [1]: 0.204
SARS-CoV-2 infection rate [2]: 112% (inactive)

CCCOc1ccc2c(c1)CC[C@@H]1[C@@H]2CC[C@]2(C)[C@@H](OC)CC[C@@H]12 [promestriene] (10 µM)
morphology score [1]: 0.169
SARS-CoV-2 infection rate [2]: 99.5% (inactive)

NC(=O)c1nc(Nc2ccccc2)sc1NC(=O)C1CCCCC1 (0.833333 µM)
morphology score [1]: 0.0658
SARS-CoV-2 infection rate [2]: 100% (inactive)

C[C@]12C=CC(=O)C=C1CC[C@@H]1[C@@H]2[C@@H](O)C[C@@]2(C)[C@H]1CC[C@]2(O)C(=O)COP(=O)(O)O [prednisolone-sodium-phosphate] (10 µM)
morphology score [1]: -0.0179
SARS-CoV-2 infection rate [2]: 93.5% (inactive)

Cc1cc(/C=C/c2ccc3cc(N(C)C)ccc3[n+]2C)c(C)n1-c1ccccc1 [pyrvinium-pamoate] (10 µM)
morphology score [1]: -0.0751
SARS-CoV-2 infection rate [2]: 113% (inactive)

O=C(Nc1ccc(OC(F)(F)F)cc1)c1sccc1NCc1ccnc2ccccc12 (10 µM)
morphology score [1]: 0.0678
SARS-CoV-2 infection rate [2]: 90% (inactive)

CC/C(=C(/CC)c1ccc(OP(=O)(O)O)cc1)c1ccc(OP(=O)(O)O)cc1 [fosfestrol] (10 µM)
morphology score [1]: 0.11
SARS-CoV-2 infection rate [2]: 96% (inactive)

Cc1cccc(C)c1NC(=O)C1CCCCN1C (stereo unspecified) [mepivacaine] (10 µM)
morphology score [1]: 0.171
SARS-CoV-2 infection rate [2]: 97.5% (inactive)

CCOc1nc2c(N)ncnc2n1CC (10 µM)
morphology score [1]: 0.236
SARS-CoV-2 infection rate [2]: 88% (inactive)

Cc1csc2c(N[C@@H](C)CN3CCN(S(=O)(=O)c4ccc(Cl)c(Cl)c4)CC3)ncnc12 [LPA2-antagonist-1] (10 µM)
morphology score [1]: 0.142
SARS-CoV-2 infection rate [2]: 100% (inactive)

NCCC(=O)N[C@@H](Cc1c[nH]cn1)C(=O)O [carnosine] (0.833333 µM)
morphology score [1]: 0.0964
SARS-CoV-2 infection rate [2]: 99% (inactive)

CCc1c(C(=O)NCCc2ccc(N3CCCCC3)cc2)[nH]c2ccc(Cl)cc12 (10 µM)
morphology score [1]: -0.0889
SARS-CoV-2 infection rate [2]: 124% (inactive)

C[C@@H](C1=C(CCN(C)C)Cc2ccccc21)c1ccccn1 (racemic) [dimetindene] (10 µM)
morphology score [1]: 0.121
SARS-CoV-2 infection rate [2]: 94.8% (inactive)

CCC(=O)N1CCN(c2ccc(-n3c(=O)ccc4cnc5ccc(-c6cnc7ccccc7c6)cc5c43)cc2C(F)(F)F)CC1 [torin-1] (10 µM)
morphology score [1]: -0.0739
SARS-CoV-2 infection rate [2]: 107% (inactive)
